From PubChem BioAssay come the findings set out here.

Active and inactive are the calls of the source. No stated cut-off is given here; in the data, active means inhibition above about 44%; inactive means the rest.

The target in the experiment is Steroidogenic factor 1 (Homo sapiens) (UniProt Q13285). Put plainly: inverse agonism at SF1 nuclear receptor – cell-based, luminescence, high throughput, counter-screen for LRH-1 inverse agonist project (AID 651614).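 Further: cells cotransfected with StAR promoter reporter and SF1 expression vector; 0% = vehicle on cells with receptor and 100% = vehicle on cells lacking receptor.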 The note with it: cell-based SF1 luciferase reporter, at 3.6 µM, active compounds read high.
Steroidogenic factor 1 (Homo sapiens), sequence (Q13285 whole entry, looked up): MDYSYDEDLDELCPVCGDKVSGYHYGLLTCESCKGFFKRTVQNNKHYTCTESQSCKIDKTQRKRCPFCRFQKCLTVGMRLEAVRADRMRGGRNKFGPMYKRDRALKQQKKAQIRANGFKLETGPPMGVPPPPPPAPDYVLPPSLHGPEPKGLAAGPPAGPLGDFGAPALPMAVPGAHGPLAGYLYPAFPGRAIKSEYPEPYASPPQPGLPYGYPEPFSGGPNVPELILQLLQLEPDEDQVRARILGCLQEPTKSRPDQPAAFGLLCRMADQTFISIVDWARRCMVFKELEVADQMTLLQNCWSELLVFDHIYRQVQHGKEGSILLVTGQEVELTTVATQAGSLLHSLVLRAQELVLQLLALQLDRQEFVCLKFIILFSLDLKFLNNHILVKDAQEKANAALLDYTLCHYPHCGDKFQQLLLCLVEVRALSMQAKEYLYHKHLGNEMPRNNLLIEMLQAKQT
For `Cc1ccc(Sc2ccc(NC(=O)CCl)cc2)cc1C`, the inhibition (commonly the share of the control response that was lost under treatment) was 56.5% (active).

Turning to `O=C(c1ccccc1Br)N1CCN(c2ccc([N+](=O)[O-])c(N3CCOCC3)c2)CC1`, the inhibition was 38.9% (inactive).

Turning to `CCc1cc(=O)oc2cc3occ(-c4ccc(OC)c(F)c4)c3cc12`, the inhibition was 60.6% (active).

Turning to `O=C(C(Cl)c1ccccc1)N1CCOCC1` (stereo not given), the inhibition was 54.5% (active).

For the molecule `Cc1ccc(NC(=O)CSc2nnc(CCCCCNC(=O)OC(C)(C)C)o2)c(C)c1`, the inhibition is 42.7% (inactive).

Take `O=C(Nc1ccc(N2CCN(C(=O)c3ccco3)CC2)cc1)c1ccc2c(c1)OCO2`: the inhibition was 50.7% (active).

As for `Cc1ccc(C(=O)N/N=C\c2ccc([N+](=O)[O-])o2)cn1`, the inhibition was 57% (active).

Consider `C=CC[n+]1c(-c2ccc(Cl)cc2Cl)csc1Nc1c(C)n(C)n(-c2ccccc2)c1=O`, for which the inhibition is 61% (active).

As to `Cc1cc(NCCCCCCCNc2cc(C)nc3cc([N+](=O)[O-])ccc23)c2ccc([N+](=O)[O-])cc2n1`, the inhibition was 40.3% (inactive).

Consider `C#Cc1cc(N2CCN(C(=O)c3ccoc3)CC2)n2nc(-c3cccc(Cl)c3)cc2n1`, for which the inhibition is 62.4% (active).

As to `CC(=O)N1CCN(c2cc(N3CCCC3)c(F)cc2[N+](=O)[O-])CC1`, the inhibition is 48.7% (active).

For `COc1ccc(C2=CC(=O)CC(C)(C)C2)cc1OC`, the inhibition was 51.9% (active).

`Cc1ccc(NNC(N)=S)cc1Cl`: the inhibition was 50.5% (active).

As to `O=C(N/N=C/c1c[nH]c2ccccc12)c1[nH]c2ccc(Br)cc2c1-c1ccccc1`, the inhibition is 57% (active).

For `CSCc1c(C(=O)Nc2ccccc2N2CCOCC2)oc2ccccc12`, the inhibition was 62.5% (active).

Take `O=C(NCCCc1ccccc1)c1cc([N+](=O)[O-])ccc1Cl`: the inhibition is 67.5% (active).

`CCNc1nc(-c2sc(NC(=O)C(C)(C)C)nc2C)c(-n2cc(-c3ccccc3)nn2)s1`: the inhibition is 41.4% (inactive).

On to `COc1cc2c(OC(C)=O)c3c(c(-c4ccc5c(c4)OCO5)c2cc1OC)C(=O)OC3`, for which the inhibition was 36.2% (inactive).

Consider `CC1(C)CC2CC(C)(CN2S(=O)(=O)c2ccc(C(=O)Nc3cccc(S(=O)(=O)N4CCOCC4)c3)cc2)C1` (stereo not given), for which the inhibition was 56.4% (active).

Consider `CCOCC(=O)Nc1ccc([N+](=O)[O-])cc1C`, for which the inhibition was 57.7% (active).

Consider `CNC(=O)c1cccc(NC(=O)c2cc(-c3ccccc3)nc3c2cnn3C(C)C)c1`, for which the inhibition was 49.4% (active).

Regarding `COc1ccc(OCCNC(=O)c2ccccc2OCC(=O)Nc2ccc(NC(C)=O)cc2)cc1`, the inhibition is 52.4% (active).

Take `COc1ccc(C2=CC(=O)OC3(CCCC3)O2)cc1`: the inhibition is 54.5% (active).

Consider `CCCOc1ccc2oc(=O)c3c(c2c1)CCCN3C(=O)CN1CCN(c2ncccn2)CC1`, for which the inhibition was 55.7% (active).

For the molecule `O=C(NC1CCCCC1)c1ccc([N+](=O)[O-])o1`, the inhibition was 54.4% (active).

Consider `Nc1cccc2nc3ccccc3cc12`, for which the inhibition is 55.1% (active).

On to `Cc1c(NC(=O)c2ccc([N+](=O)[O-])o2)cccc1-c1nc2ncccc2o1`, for which the inhibition was 58.7% (active).

In the case of `CCN(CC)S(=O)(=O)c1cc(NC(=O)CCCOc2ccc(C(C)=O)cc2)ccc1C`, the inhibition is 19.8% (inactive).

For the molecule `Nc1ccc(C(=O)NN2C(=O)[C@H](Cl)C2c2ccc(Cl)cc2)cc1` (stereo not given in full), the inhibition was 52.1% (active).

`O=[N+]([O-])c1ccc(N2CCN(S(=O)(=O)c3ccccc3)CC2)cc1NCc1cccnc1`: the inhibition was 43.3% (active).

Turning to `Cc1c(C#N)c(O)n(CCO)c(=O)c1N=Nc1ccc2c(c1)COC2=O`, the inhibition is 52.1% (active).

For the molecule `COc1cccc(C2c3cc4c(cc3OC(N3CCOCC3)C2C)OCO4)c1O` (stereo not given), the inhibition is 45.3% (active).

As to `CC(=O)N1CCN(c2ccc(NC(=O)c3cccc([N+](=O)[O-])c3)cc2)CC1`, the inhibition was 49.6% (active).

`CCC(C)(C)n1nnnc1CN1CCC(O)(c2cccc(C(F)(F)F)c2)CC1`: the inhibition is 57.2% (active).

With `Fc1ccc(Br)cc1SCCc1ccncc1`, the inhibition is 34.9% (inactive).

`CC(NC(=O)c1ccco1)C(c1cccs1)N1CCN(c2ccccc2F)CC1` (stereo not given): the inhibition is 42.6% (inactive).

`Cc1ccn2c(=O)nc(SCC(=O)Nc3ccc4c(c3)OCCO4)nc2c1`: the inhibition is 51% (active).

For `Cn1c(=O)n(C)c2cc(NC(=O)CSc3nnc(-c4ccccc4O)n3-c3ccccc3)ccc21`, the inhibition is 54.8% (active).

Consider `Cc1ccc(NC(=O)COC(=O)C(NS(=O)(=O)c2ccc(Cl)cc2)C(C)O)c(Br)c1` (stereo not given), for which the inhibition is 57.6% (active).

As for `Cc1ccc(OCc2nnc(SCC(=O)Nc3ccc4c(c3)OCCO4)n2Cc2ccco2)cc1`, the inhibition was 41.2% (inactive).
